GPT2 inh: GPT2 alanine aminotransferase inhibition; Q8TD30; AID 1671188; Recombinant GPT2, coupled pyruvate oxidase/HRP Amplex Red fluorescence; Potency, µM (titrated, usually from 57.7 µM), most hits filed as inhibitors; actives 0.25% (n = 100,000); further: nearly all actives have a fitted effect of over 60% in size
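Fluorescence read-out: pyruvate from GPT2 turnover coupled to pyruvate oxidase, HRP and Amplex Red (0.2mM ThPP, 0.2U/mL PO and HRP, 50uM Amplex final). Substrates 250uM a-KG, 2mM L-alanine; enzyme 10ng/uL; 30 min RT.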
IP6K1 inh: blocks human inositol hexakisphosphate kinase 1; Q92551; IP6K1 kinase, ADP-Glo luminescence, 2 h; stronger effect = lower value; activity change, % (series mostly up to about 58 µM); actives 0.81% (n = 140,000); AID 1645851; in the data active means activity change below about -25%
Target sequence (Q92551 whole entry, looked up): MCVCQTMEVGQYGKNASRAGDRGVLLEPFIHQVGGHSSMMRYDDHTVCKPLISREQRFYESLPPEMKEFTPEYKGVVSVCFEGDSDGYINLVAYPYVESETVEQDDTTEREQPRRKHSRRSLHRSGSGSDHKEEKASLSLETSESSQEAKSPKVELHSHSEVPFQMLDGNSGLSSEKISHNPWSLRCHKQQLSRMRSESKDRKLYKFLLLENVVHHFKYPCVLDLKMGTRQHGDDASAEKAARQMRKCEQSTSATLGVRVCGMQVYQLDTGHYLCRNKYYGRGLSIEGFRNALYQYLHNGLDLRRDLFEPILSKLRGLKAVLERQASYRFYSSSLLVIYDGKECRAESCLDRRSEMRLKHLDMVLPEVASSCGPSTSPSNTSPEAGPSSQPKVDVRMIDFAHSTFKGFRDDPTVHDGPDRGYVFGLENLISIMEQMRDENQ
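ADP-Glo luminescence measures ADP made by human IP6K1 during a 2 h RT reaction with ATP/IP6 (mix at 1.3 mM/130 uM); top library doses 57.5 and 19.1 uM final.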
SNCA expr inhib: inhibitors of alpha-synuclein (SNCA) gene expression. actives 0.17% (n = 140,000). Potency, µM (series often up to 57.2 µM), most hits filed as inhibitors. HEK-293 SNCA-luciferase knock-in, luminescence, 24 h; further: nearly all actives have a fitted effect of over 45% in size
SNCA viab count: reduces viability of HEK-293 SNCA reporter cells. HEK-293-SNCA-luc viability, GF-AFC fluorescence, 24 h. Potency, µM (top dose mostly 57.1 µM), actives largely listed as cytotoxic. actives 0.12% (n = 150,000). AID 1671193; further: nearly all actives have a fitted effect of over 30% in size
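Cytotoxicity counterscreen: after 24 h compound treatment of genome-edited SNCA-luciferase HEK-293 cells, live-cell protease substrate GF-AFC read by fluorescence after 30 min; activity scaled between DMSO (0%) and medium-only (-100%), curves Hill-fitted.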
IP6K1 inh cnf: human IP6K1 inhibition, confirmatory; shares compounds with IP6K1 inh; recombinant IP6K1 kinase, ADP-Glo luminescence, 2 h; Potency, µM (highest dose often 49 µM), usual class: inhibitors; actives 13% (n = 1,200); AID 1645852; further: nearly all actives have a fitted effect of over 65% in size
Hits are given with their value; - = inactive; ? = inconclusive; . = not tested or not shown; [ ] = another dose, or the depositor's remark. An excerpt weighted towards active compounds, which were near 0.9% of everything screened. Unless noted, the call rests on the fitted dose curve; in most records, active means well fitted curve in the direction sought with a large enough effect; inconclusive means small, poorly fitted or top-dose-only effect, or another doubt; inactive means no such curve, though single readings can be large; an effect the other way counts as inactive or inconclusive.

SMILES	GPT2 inh	IP6K1 inh	SNCA expr inhib	SNCA viab count	IP6K1 inh cnf
CC(C)CC(=O)OC[C@H]1O[C@@](COC(=O)CC(C)C)(O[C@H]2O[C@H](CO)[C@@H](O)[C@H](O)[C@H]2OC(=O)CC(C)C)[C@@H](OC(=O)CC(C)C)[C@@H]1O	-	-	.	-	.
COCC(=O)N[C@@H]1C[C@H](COC)[C@@H](O)[C@H]1O	-	-	-	-	.
COc1ccc(CNC(=O)c2cc3c(-c4ccccc4F)nn(C)c3s2)cc1	.	-36	-	-	?
Cc1noc(C)c1C(=O)NC1CCCN(c2ccc3nnc(C4CC4)n3n2)C1 (centres undefined)	.	-	.	.	.
Cc1ccc(S(=O)(=O)c2[nH]c(-c3ccccc3)nc2SCC(=O)O)cc1	.	-26	-	-	-
Cc1ccc(O)c(N=Nc2ccccc2)n1	-	.	?	-	7.3µM
c1ccc(CN2CCNc3cc(-c4ccncc4)ncc3C2)cc1	?	-	-	-	.
COc1ccccc1N1CCN(C(=O)CCc2ccccc2C)CC1=O	-[11.5 µM]	-34	-	-	-
Cn1nc(-c2ccc(C(F)(F)F)cc2)nc2c(=O)n(C)c(=O)nc1-2	?	-41	.	?	?
COCc1cc(C)nc2sc3c(c12)NC(c1ccccc1C(=O)O)N(c1ccc(OC)cc1)C3=O (centres undefined)	.	-31	-	-	-
CNC(=O)c1cc(-c2ccc(C)cc2)cc2c1OCCN2Cc1cccnc1	-	-29	-	-	?
O=C(NCc1cccc(Cl)c1)C1CN(c2ccc(F)cc2)C(=O)N1 (centres undefined)	-	-	?	-	.
CNC(=O)c1ccc(NC(=O)c2nsc3ccccc23)cc1	.	-27.0	-	-	?
CCCN(C(=O)Cn1ncc2c([nH]c3ccccc32)c1=O)c1ccc(F)cc1	.	-37	-	-	-
COc1ccc(Nc2ccnc(N3CCC(NC(=O)Nc4ccc(Cl)cc4)CC3)n2)cc1	-	-	?	-[12.5 µM]	.
CCCCn1c(=O)c(C(=O)N2CCN(C(=O)c3ccc(Cl)cc3)CC2)nc2cccnc21	-	-	-	-	.
CNC(=O)c1cccc(-c2cnc3[nH]cc(CC(=O)Nc4ccccc4Cl)c3c2)c1	-	-26	-	?	?
CC(C)c1noc(CC2CCN(C(=O)Cc3ccc(F)cc3)CC2)n1	-	-25.7	-	-	-
NCC(=O)N1CCc2nc(-c3ccco3)nc(N3CC=CCC3)c2CC1	-	-	-	-	.
COc1ccc(CNC(=O)C2CCN(S(=O)(=O)c3cn(C)cn3)CC2)cc1	.	-	-	-	.
CC(=O)c1cccc(NC(=O)c2oc3c(c2C)-c2nn(Cc4ccc(Cl)cc4)cc2CC3)c1	.	-	-	-	.
O=C(c1cnc2ccccn2c1=O)N1CC(=O)N(C2CCCCC2)CC(OCc2ccccc2)C1 (centres undefined)	-	-	-	-	.
Cc1ccc(Nc2ccnc(N3CCCC(C(=O)NCCCc4ccccc4)C3)n2)cc1 (centres undefined)	-	-	?	-[12.5 µM]	.
CCOc1ccc2c(n1)CCN(C(=O)Cc1ccccc1)C2	-	-	-	-[12.5 µM]	.
C/C=C(\C)C(=O)O[C@H]1[C@@H](O[C@]2(COC(=O)CC(C)C)O[C@H](COC(=O)C(C)C)[C@@H](OC(C)=O)[C@@H]2O)O[C@H](COC(C)=O)[C@@H](O)[C@@H]1O	-	-37.7	.	-	?
SMILES	GPT2 inh	IP6K1 inh	SNCA expr inhib	SNCA viab count	IP6K1 inh cnf
NC(=O)c1cc(-c2ccccc2F)cc2c1OCCN2Cc1cccnc1	-	-25	-	-	?
Cc1cc(C)cc(OC(=O)c2snnc2C)c1	.	-35.0	-	-	-
COc1ccc(Nc2cc3c(cn2)NCCN(Cc2ccccc2)C3)cn1	?	-25.5	?	-	-
Cc1cnc(CC2CCN(C(=O)CCC3CCCC3)C2)n1CC1CC1 (centres undefined)	?	-	-	?	.
COCCN(C)C[C@@H]1CN(C(=O)c2ccc(-c3ccccc3)n2C)C[C@@H]1CO	-[11.5 µM]	-33.8	-	-	-
O=C(Nc1ccccc1C(F)(F)F)n1ncc2cc(Cl)ccc21	.	-	-	-	.
Cc1ccc(C(=O)Oc2c(S(=O)(=O)c3ccccc3)c(C)nn2-c2ccccc2)cc1	.	-	-	-	.
Cc1ccc2c(c1)cc1c(=O)n(Cc3cccc(Cl)c3)nc(C)n12	.	-30	-	-	-
COc1ccc(-c2ccc(C(=O)NC3CC(c4cc(=O)[nH]c(N)n4)C3)o2)cc1 (centres undefined)	-	-30	-	-	?
Cn1cc(-c2ccc3nnc(Sc4ccc5ncccc5c4)n3n2)cn1	-	.	-	-	.
CN(Cc1cc2n(n1)CCCNC2)Cc1nc(-c2ccccc2)cs1	-	-	-	-	.
CNC(=O)c1cccc(-c2cnc3[nH]cc(CC(=O)Nc4cccc(F)c4)c3c2)c1	-	-	-	-	.
CCc1noc(Cc2c(C)nn(-c3ccccc3)c2C)n1	-[11.5 µM]	-28	-	-	-
CN1Cc2ncnc(NCCc3ccc(F)cc3)c2CN(c2ccc(Cl)cc2)C1=O	-	-29.1	?	-	-
CCOC(=O)[C@@H]1[C@@H](OC)C(=O)N(C)C12CCN(C(=O)OCC(C)(C)C)CC2	.	-	.	.	.
Cc1ccc(OCc2nc(-c3ccc(C(=O)NCc4ccc(OC(C)C)cc4)cc3)oc2C)cc1	.	-	-	-	.
O=C(Cc1ccc(F)cc1)N1CCN(c2ccc3nnc(-c4ccccc4)n3n2)CC1	.	-	.	.	.
O=C(O)CCc1nc2ccccc2[nH]1	-	-	-	?	.
COc1ccccc1OC1(C(=O)O)CCN(Cc2cnn(C)c2C)CC1	-[11.5 µM]	-28.9	-	?	-
CCCCn1c(=O)c(C(=O)NCCc2ccc(F)cc2)nc2cccnc21	-	-27	-	-	-
CN1CC2(CCN(C(=O)c3ccccc3-c3nn[nH]n3)CC2)CC1C(=O)O (centres undefined)	-[11.5 µM]	-38	-	-	-
CCOC(=O)c1cccc(NC(=O)c2oc3c(c2C)-c2nn(CC)cc2CC3)c1	.	-28	-	-	?
COc1ccc(-n2cc(-c3ccccc3)c3c(NC4CCCCC4)ncnc32)cc1	.	-25.1	-	-	?
CC(C)NC(=O)N1CC[C@H](N=C2Nc3cc(F)ccc3N(CC(F)F)c3ccc(Cl)cc32)C1	-	-	.	-[12.5 µM]	-
COc1ccc(C(=O)Nc2ccc(NC(=O)c3cccs3)cc2)cc1OC	.	-56	-	?	-
SMILES	GPT2 inh	IP6K1 inh	SNCA expr inhib	SNCA viab count	IP6K1 inh cnf
N#Cc1cccc(CN2CCOC[C@H]2c2ncc(-c3ccccc3)[nH]2)c1	-	-	-	-	.
Cn1ncc2c(C(=O)NC3CC3)cc(-c3ccc(Cl)cc3)nc21	?	-	-	-	.
Cc1ccc(Cn2c(-c3ccccc3)nc3ccccc32)cc1	.	-26.8	-	-	-
Cc1nc(-c2ccc(OCC(C)C)c(C#N)c2)sc1C(=O)O	-	-49	-	-	6.5µM
COc1cccc(NC(=O)CSc2ncc(S(=O)(=O)c3ccc(C)c(C)c3)c(=O)[nH]2)c1	.	-29.3	?	-	?
FC(F)(F)c1ccc(-c2cnc([C@@H]3COCCN3Cc3ccccn3)[nH]2)cc1	-	-	?	-	.

Source: PubChem
